Assay results taken from PMC7862700, “An all-to-all approach to the identification of sequence-specific readers for epigenetic DNA modifications on cytosine”.

Assays:
Test in all cases: DAPPL (digital affinity profiling via proximity ligation, sequencing); 10 mM Tris-HCl pH 7.5, 50 mM NaCl, 1 mM DTT, 4% glycerol, room temperature, 30 min; GST-TFs on glutathione beads, 16-mer random dsDNA library, 0.1% formaldehyde crosslink after washing; high values mean tight binding
FLI1 = molecular target: T1, FLI1 (Homo sapiens, UniProt Q01543 1-452); conditions: protein: recombinant; tags: N-terminal GST; dsDNA, one strand shown
T1 sequence: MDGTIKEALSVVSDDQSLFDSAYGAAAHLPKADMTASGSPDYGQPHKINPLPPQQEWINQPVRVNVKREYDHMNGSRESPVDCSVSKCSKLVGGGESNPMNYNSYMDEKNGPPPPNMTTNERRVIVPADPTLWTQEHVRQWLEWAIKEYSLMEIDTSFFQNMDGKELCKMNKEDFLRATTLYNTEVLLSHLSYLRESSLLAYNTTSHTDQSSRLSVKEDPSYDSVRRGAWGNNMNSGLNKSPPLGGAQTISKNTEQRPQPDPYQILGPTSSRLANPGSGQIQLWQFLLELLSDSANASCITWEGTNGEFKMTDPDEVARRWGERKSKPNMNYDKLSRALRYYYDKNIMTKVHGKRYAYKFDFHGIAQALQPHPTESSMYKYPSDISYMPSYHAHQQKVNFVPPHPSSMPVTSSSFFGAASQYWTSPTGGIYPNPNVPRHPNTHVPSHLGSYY
How it was run: (§1)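 Pools of DNA-barcoded human transcription factors, expressed in yeast as GST fusions on glutathione beads and combined with a tag-only sample, were incubated with 200 nmole of a 16-mer random double-stranded DNA library. Incubation took 30 min at room temperature in Tris/NaCl/DTT/glycerol buffer and was followed by washing, 0.1% formaldehyde crosslinking, proximity ligation (BsaI/T4 ligase, 1 h, 37 °C), PCR amplification and sequencing on an Illumina NextSeq500. Binding signal is the ratio of a hexamer's read frequency for a factor to its frequency for the tag-only sample.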

ELK1 = molecular target: T2, ELK1 (Homo sapiens, UniProt P19419 1-428); conditions: protein: recombinant; tags: N-terminal GST; dsDNA, one strand shown
T2 sequence: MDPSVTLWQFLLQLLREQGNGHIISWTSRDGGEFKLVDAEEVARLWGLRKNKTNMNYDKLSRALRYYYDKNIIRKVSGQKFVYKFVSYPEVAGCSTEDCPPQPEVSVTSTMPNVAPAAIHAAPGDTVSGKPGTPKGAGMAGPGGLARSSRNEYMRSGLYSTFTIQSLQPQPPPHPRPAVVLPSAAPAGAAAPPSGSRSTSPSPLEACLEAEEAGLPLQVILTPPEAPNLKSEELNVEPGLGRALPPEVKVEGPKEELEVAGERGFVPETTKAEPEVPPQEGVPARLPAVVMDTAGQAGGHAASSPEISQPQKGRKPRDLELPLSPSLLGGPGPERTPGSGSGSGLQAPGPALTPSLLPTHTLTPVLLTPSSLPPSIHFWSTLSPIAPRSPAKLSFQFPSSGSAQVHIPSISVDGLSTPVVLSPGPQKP
How it was run: as §1

GABPA = molecular target: T3, GABPA (Homo sapiens, UniProt Q06546 1-454); conditions: protein: recombinant; tags: N-terminal GST; dsDNA, one strand shown
T3 sequence: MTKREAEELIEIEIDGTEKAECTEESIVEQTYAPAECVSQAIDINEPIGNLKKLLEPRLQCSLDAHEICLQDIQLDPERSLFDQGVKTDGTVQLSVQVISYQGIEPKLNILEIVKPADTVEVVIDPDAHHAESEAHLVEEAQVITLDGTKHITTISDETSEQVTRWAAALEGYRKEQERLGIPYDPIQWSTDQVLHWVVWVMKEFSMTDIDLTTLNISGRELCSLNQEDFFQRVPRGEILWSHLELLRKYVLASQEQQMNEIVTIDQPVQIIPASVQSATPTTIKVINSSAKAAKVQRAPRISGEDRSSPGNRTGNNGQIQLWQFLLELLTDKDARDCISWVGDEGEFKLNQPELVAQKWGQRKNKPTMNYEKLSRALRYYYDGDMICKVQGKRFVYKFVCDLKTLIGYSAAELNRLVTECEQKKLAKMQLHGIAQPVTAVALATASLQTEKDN
How it was run: as §1

ERG = molecular target: T4, ERG (Homo sapiens, UniProt P11308 1-479); conditions: protein: recombinant; tags: N-terminal GST; dsDNA, one strand shown
T4 sequence: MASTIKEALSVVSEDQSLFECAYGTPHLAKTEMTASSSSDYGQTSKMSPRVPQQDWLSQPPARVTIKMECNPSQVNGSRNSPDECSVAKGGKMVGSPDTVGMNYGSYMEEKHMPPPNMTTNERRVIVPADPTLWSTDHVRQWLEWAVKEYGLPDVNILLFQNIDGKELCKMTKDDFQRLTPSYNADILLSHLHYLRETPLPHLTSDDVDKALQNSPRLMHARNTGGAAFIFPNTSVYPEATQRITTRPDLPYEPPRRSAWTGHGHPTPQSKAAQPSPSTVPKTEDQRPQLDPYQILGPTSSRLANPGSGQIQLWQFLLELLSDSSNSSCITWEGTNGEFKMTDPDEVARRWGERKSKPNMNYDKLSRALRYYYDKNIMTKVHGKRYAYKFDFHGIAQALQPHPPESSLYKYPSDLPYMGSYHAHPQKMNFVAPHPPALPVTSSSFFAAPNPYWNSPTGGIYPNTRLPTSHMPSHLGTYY
How it was run: as §1

ELF1 = ELF1 (Homo sapiens, UniProt P32519 1-619); conditions: protein: recombinant; tags: N-terminal GST; dsDNA, one strand shown
ELF1, sequence (P32519 whole entry): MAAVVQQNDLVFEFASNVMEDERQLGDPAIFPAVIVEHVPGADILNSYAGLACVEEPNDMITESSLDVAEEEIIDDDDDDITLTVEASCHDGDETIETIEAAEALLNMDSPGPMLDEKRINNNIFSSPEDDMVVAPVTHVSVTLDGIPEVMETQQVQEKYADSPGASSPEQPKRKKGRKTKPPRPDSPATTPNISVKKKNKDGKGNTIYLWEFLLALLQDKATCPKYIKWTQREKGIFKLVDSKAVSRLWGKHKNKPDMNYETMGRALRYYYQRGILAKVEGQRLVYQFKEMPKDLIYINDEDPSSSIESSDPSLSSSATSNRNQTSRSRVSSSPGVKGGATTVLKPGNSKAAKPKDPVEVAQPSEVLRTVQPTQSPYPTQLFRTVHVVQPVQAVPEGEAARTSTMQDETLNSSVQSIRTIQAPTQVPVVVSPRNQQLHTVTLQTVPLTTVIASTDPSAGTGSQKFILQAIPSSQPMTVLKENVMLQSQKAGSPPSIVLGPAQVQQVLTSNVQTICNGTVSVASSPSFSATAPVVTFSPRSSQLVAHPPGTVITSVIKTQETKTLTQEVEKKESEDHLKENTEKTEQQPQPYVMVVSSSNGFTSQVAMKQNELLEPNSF
How it was run: as §1

EHF = molecular target: T5, EHF (Homo sapiens, UniProt Q9NZC4 1-300); conditions: protein: recombinant; tags: N-terminal GST; dsDNA, one strand shown
T5 sequence: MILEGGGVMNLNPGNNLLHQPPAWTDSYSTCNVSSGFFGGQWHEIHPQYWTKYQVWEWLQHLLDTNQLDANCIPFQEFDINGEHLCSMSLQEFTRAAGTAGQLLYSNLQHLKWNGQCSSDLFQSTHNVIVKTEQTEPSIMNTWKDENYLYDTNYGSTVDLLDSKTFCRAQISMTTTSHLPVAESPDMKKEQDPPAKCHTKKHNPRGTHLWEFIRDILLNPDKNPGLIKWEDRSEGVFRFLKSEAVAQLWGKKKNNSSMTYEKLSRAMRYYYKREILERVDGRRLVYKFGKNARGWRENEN
How it was run: as §1

SPI1 = SPI1 (Homo sapiens, UniProt P17947 1-270); conditions: protein: recombinant; tags: N-terminal GST; dsDNA, one strand shown
How it was run: as §1

SPIB = SPIB (Homo sapiens, UniProt Q01892 1-262); conditions: protein: recombinant; tags: N-terminal GST; dsDNA, one strand shown
SPIB, sequence (Q01892 whole entry): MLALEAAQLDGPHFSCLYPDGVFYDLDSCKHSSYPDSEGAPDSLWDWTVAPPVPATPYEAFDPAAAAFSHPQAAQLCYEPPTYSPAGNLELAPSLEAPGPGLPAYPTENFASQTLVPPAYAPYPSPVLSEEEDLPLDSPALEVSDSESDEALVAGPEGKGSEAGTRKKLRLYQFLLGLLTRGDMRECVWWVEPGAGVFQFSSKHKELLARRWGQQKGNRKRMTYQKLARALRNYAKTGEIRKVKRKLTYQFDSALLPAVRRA
How it was run: as §1

ELK3 = molecular target: T6, ELK3 (Homo sapiens, UniProt P41970 1-407); conditions: protein: recombinant; tags: N-terminal GST; dsDNA, one strand shown
T6 sequence: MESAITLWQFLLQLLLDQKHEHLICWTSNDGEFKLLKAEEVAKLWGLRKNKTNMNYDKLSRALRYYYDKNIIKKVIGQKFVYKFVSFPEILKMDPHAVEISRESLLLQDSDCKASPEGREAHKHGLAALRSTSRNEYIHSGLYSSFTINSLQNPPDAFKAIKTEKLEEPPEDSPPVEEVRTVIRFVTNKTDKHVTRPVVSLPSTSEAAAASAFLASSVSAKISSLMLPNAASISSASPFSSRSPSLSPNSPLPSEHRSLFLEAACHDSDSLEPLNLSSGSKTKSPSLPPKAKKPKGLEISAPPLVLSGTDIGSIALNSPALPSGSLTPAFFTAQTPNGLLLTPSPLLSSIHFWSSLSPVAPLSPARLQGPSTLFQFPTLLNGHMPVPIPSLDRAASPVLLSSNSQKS
How it was run: as §1

FEV = molecular target: T7, FEV (Homo sapiens, UniProt Q99581 1-238); conditions: protein: recombinant; tags: N-terminal GST; dsDNA, one strand shown
T7 sequence: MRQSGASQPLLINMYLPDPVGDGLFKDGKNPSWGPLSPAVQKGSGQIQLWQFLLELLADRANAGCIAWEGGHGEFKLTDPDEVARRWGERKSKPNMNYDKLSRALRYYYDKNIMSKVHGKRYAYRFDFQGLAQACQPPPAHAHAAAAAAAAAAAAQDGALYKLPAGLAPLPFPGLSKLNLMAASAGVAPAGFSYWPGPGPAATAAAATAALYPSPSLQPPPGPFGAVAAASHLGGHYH
How it was run: as §1

ETV5 = ETV5 (Homo sapiens, UniProt P41161 1-510); conditions: protein: recombinant; tags: N-terminal GST; dsDNA, one strand shown
ETV5, sequence (P41161 whole entry): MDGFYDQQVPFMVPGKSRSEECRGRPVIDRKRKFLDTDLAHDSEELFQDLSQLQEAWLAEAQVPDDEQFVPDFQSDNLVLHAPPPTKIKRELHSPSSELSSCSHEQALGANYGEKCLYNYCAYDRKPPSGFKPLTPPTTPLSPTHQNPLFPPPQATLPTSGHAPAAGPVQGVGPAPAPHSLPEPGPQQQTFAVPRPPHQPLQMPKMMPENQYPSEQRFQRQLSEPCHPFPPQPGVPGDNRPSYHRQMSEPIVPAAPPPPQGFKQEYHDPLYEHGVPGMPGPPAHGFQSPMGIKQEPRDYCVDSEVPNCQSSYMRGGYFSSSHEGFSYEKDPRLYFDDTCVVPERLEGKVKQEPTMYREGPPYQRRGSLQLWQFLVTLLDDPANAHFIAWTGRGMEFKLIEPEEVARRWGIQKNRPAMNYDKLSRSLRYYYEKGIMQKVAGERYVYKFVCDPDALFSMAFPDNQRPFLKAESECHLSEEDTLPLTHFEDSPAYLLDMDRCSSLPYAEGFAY
How it was run: as §1

HSF1 = HSF1 (Homo sapiens, UniProt Q00613 1-529); conditions: protein: recombinant; tags: N-terminal GST; chain copies: 3; dsDNA, one strand shown
HSF1, sequence (Q00613 whole entry): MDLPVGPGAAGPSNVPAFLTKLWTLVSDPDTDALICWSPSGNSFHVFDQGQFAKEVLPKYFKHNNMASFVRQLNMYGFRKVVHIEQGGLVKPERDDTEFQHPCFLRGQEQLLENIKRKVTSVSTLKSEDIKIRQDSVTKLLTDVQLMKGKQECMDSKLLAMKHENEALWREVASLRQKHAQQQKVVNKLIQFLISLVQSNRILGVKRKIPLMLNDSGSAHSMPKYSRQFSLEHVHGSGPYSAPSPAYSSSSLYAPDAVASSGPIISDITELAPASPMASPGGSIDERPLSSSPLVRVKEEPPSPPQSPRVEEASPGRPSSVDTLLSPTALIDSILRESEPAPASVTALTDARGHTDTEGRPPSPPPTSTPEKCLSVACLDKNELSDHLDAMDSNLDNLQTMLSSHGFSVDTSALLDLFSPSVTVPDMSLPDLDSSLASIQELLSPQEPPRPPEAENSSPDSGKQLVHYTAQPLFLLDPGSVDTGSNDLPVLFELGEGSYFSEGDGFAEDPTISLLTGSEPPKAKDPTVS
How it was run: as §1

SPIC = molecular target: T8, SPIC (Homo sapiens, UniProt Q8N5J4 1-248); conditions: protein: recombinant; tags: N-terminal GST; dsDNA, one strand shown
T8 sequence: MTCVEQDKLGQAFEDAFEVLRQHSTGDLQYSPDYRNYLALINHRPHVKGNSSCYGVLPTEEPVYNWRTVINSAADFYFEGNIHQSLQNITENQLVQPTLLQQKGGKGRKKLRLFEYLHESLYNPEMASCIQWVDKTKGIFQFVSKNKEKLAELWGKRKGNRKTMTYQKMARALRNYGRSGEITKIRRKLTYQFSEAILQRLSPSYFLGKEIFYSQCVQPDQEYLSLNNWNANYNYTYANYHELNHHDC
How it was run: as §1

ELF4 = ELF4 (Homo sapiens, UniProt Q99607 1-663); conditions: protein: recombinant; tags: N-terminal GST; dsDNA, one strand shown
ELF4, sequence (Q99607 whole entry): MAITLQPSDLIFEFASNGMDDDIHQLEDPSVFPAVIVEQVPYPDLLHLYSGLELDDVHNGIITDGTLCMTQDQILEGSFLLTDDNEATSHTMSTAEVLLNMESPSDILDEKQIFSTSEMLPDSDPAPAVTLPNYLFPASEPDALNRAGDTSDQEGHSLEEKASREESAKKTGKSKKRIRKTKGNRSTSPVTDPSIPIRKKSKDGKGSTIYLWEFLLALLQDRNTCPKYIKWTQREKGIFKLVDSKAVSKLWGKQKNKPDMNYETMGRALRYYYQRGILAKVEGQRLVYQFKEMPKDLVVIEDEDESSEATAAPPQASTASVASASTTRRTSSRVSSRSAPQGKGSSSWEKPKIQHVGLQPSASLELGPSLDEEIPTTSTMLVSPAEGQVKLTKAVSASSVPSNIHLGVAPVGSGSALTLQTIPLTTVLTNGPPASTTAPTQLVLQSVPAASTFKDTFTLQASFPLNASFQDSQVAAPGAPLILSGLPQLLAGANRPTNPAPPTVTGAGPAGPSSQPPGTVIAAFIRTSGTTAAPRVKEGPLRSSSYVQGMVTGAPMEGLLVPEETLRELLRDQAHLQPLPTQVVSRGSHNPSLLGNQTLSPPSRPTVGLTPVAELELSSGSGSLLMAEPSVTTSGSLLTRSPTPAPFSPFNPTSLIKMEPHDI
How it was run: as §1

ELK4 = molecular target: T9, ELK4 (Homo sapiens, UniProt P28324-2 1-405); conditions: protein: recombinant; tags: N-terminal GST; dsDNA, one strand shown
T9 sequence: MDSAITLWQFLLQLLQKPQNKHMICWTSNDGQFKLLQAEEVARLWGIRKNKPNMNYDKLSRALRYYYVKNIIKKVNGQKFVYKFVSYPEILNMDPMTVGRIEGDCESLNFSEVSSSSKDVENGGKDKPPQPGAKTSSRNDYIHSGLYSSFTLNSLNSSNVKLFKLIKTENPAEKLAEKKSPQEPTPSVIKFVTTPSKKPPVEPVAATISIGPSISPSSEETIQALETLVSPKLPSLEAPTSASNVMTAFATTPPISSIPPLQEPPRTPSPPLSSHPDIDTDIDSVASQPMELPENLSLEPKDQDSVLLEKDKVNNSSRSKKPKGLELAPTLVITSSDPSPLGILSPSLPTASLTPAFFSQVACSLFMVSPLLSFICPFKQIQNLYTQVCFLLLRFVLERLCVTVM
How it was run: as §1

ETV2 = molecular target: T10, ETV2 (Homo sapiens, UniProt O00321 1-342); conditions: protein: recombinant; tags: N-terminal GST; dsDNA, one strand shown
T10 sequence: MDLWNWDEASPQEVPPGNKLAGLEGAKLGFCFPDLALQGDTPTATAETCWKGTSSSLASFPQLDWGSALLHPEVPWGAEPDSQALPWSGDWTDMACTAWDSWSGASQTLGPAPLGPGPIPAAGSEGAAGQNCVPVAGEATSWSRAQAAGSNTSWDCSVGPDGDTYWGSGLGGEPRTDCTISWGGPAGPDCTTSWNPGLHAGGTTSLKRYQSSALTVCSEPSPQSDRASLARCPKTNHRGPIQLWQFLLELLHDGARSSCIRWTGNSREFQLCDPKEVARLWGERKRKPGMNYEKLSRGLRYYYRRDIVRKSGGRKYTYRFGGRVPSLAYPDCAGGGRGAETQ
How it was run: as §1

ELF3 = molecular target: T11, ELF3 (Homo sapiens, UniProt P78545 1-371); conditions: protein: recombinant; tags: N-terminal GST; dsDNA, one strand shown
T11 sequence: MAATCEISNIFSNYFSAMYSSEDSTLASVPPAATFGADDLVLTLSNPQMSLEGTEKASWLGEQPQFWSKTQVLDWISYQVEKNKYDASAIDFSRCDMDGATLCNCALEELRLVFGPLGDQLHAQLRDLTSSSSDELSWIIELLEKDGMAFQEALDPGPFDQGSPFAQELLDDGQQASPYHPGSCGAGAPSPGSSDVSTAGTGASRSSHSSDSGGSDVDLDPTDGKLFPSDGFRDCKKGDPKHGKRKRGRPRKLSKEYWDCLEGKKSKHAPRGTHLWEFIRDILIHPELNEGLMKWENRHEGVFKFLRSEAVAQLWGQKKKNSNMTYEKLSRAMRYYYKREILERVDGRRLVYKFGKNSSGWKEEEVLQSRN
How it was run: as §1

CRX = CRX (Homo sapiens, UniProt O43186 1-299); conditions: protein: recombinant; tags: N-terminal GST; dsDNA, one strand shown
CRX, sequence (O43186 whole entry): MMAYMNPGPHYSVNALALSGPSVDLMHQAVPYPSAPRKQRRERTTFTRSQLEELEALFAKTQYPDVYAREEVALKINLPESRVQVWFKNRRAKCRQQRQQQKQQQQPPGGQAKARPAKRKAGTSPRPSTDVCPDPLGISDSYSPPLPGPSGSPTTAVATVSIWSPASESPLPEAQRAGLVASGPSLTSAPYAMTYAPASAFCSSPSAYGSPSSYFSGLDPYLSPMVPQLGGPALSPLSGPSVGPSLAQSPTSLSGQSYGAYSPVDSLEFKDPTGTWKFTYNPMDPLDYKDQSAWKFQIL
How it was run: as §1

ETV1 = ETV1 (Homo sapiens, UniProt P50549 1-477); conditions: protein: recombinant; tags: N-terminal GST; dsDNA, one strand shown
ETV1, sequence (P50549 whole entry): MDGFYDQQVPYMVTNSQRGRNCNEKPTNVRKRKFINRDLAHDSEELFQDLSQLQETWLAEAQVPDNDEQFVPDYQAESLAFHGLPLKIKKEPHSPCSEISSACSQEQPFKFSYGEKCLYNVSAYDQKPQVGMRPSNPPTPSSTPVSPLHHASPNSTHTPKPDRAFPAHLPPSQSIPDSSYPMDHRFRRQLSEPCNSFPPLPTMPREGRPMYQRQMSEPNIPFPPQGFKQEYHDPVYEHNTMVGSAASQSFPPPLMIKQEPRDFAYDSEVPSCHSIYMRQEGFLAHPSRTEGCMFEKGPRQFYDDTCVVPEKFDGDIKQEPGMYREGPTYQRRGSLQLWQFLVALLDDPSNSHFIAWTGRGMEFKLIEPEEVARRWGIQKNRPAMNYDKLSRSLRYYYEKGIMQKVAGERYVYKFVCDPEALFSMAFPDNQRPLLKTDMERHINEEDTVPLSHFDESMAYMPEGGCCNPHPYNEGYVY
How it was run: as §1

Sequence: ATAATC
- binding signal (FLI1): 1.17 fold enrichment (6-mer frequency, TF over GST control)
- binding signal (ELK1): 1.16 fold enrichment (6-mer frequency, TF over GST control)
- binding signal (GABPA): 1.14 fold enrichment (6-mer frequency, TF over GST control)
- binding signal (ERG): 1.13 fold enrichment (6-mer frequency, TF over GST control)
- binding signal (ELF1): 1.07 fold enrichment (6-mer frequency, TF over GST control)
- binding signal (EHF): 1.14 fold enrichment (6-mer frequency, TF over GST control)
- binding signal (SPI1): 1.1 fold enrichment (6-mer frequency, TF over GST control)
- binding signal (SPIB): 1.08 fold enrichment (6-mer frequency, TF over GST control)
- binding signal (ELK3): 1.17 fold enrichment (6-mer frequency, TF over GST control)
- binding signal (FEV): 1.1 fold enrichment (6-mer frequency, TF over GST control)
- binding signal (ETV5): 1.17 fold enrichment (6-mer frequency, TF over GST control)
- binding signal (HSF1): 2.86 fold enrichment (6-mer frequency, TF over GST control)
- binding signal (SPIC): 1.16 fold enrichment (6-mer frequency, TF over GST control)
- binding signal (ELF4): 1.13 fold enrichment (6-mer frequency, TF over GST control)
- binding signal (ELK4): 1.13 fold enrichment (6-mer frequency, TF over GST control)
- binding signal (ETV2): 1.21 fold enrichment (6-mer frequency, TF over GST control)
- binding signal (ELF3): 1.15 fold enrichment (6-mer frequency, TF over GST control)
- binding signal (CRX): 4.71 fold enrichment (6-mer frequency, TF over GST control)
- binding signal (ETV1): 1.12 fold enrichment (6-mer frequency, TF over GST control)
